In PubChem BioAssay (NCATS) one finds Potency and activity (max response) data, which are given here for 23 molecules.

Several values for one entry are separate records, joined by “and”; a condition that tells them apart may be missing. Equal entries are not always repeated. Results filed as inconclusive are left out. Values without a mark were called inactive. Activity calls are given as the source filed them. Calls follow the shape of the dose curve; as a rule, active = well fitted curve in the direction sought with a large enough effect; inconclusive = small, poorly fitted or top-dose-only effect, or another doubt; inactive = no such curve, though single readings can be large; an effect the other way counts as inactive or inconclusive.

Test [1] can be described thus: Viability qHTS for spleen associated tyrosine kinase inhibitor (SYKi) naive MV4-11 cells (AID 1963823). Also: nearly all actives have a fitted effect of over 40% in size. An outline of the steps: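 Read-out: CellTiter-Glo luminescence. Exposure: 72 hr, 37 C, 5% CO2, 95% humidity. Cells: MV4-11 without SYK inhibitor history, 500/well, qHTS format.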
On the technique in general: qHTS replaces the single test concentration by a dilution series.

A short description of test [2]: Viability qHTS for spleen associated tyrosine kinase inhibitor (SYKi) drug resistant MV4-11 cells (AID 1963824). Also: nearly all actives have a fitted effect of over 35% in size. An outline of the steps:
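CellTiter-Glo luminescence, read 10 min after reagent addition, reports viability after a 72 hr compound exposure. Cells are an MV4-11 line made resistant to SYK inhibition, seeded at 500 per well onto compound-containing plates.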

A short description of test [3]: Cellular viability qHTS for adrenocortical cancer (ACC) cell line SW-13 (AID 1963989). Also: nearly all actives have a fitted effect of over 65% in size.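 As to activity (max response): cells grown in serum-free medium with ITS supplement; % is scaled to controls: 0 for no effect and ±100 for the full control effect.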 To be noted: SW-13 ACC cells viability, CellTiter-Glo, 48 h; activity (max response): active compounds read low. An outline of the steps: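 Luminescent ATP read-out (CellTiter-Glo, 20 min at room temperature) measured metabolically competent SW-13 cells after 48 h compound treatment. Final concentrations spanned up to 46 uM; bortezomib served as positive control.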

The nature of test [4]: Cellular viability qHTS for adrenocortical cancer (ACC) cell line NCI-H295R (AID 1963990). Also: nearly all actives have a fitted effect of over 60% in size. An outline of the steps:
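IC50 and maximal efficacy derive from four-parameter logistic modelling of titration curves, with reads scaled between DMSO-only wells (0%) and doxorubicin hydrochloride (100% inhibition). Compounds spanned up to 46 uM over 48 h.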
Potency is read from the fitted curve at half-maximal effect.

As for `CCc1cc(C(N)=O)ccc1-n1nc(C(C)C)c2c(-n3cnc(-c4cnn(C)c4)c3)ccnc21`, the Potency in test [1] is 372 nM (active); in test [2], 590 nM (active); in test [3] it was 2820 nM (active); in test [4] it was 7940 nM (active).
Regarding `c1ccc2sc(SSc3nc4ccccc4s3)nc2c1`, the Potency entry in test [1], in test [2] and in test [4] was “inactive” throughout. The activity (max response) in test [3] was -16.2%.
Consider `CCN(CC)CCCC(C)Nc1c2ccc(Cl)cc2nc2ccc(OC)cc12` (configuration not stated), for which the Potency in test [1] was 4.22 µM (active) and 2.82 µM (active); in test [2] it was 2.09 µM (active) and 3.99 µM (active); in test [3], 28200 nM (active); in test [4], 14100 nM (active).
Turning to `CC(=O)OC[C@H]1O[C@@](COC(C)=O)(O[C@H]2O[C@H](COC(C)=O)[C@@H](OC(C)=O)[C@H](OC(C)=O)[C@H]2OC(C)=O)[C@@H](OC(C)=O)[C@@H]1OC(C)=O`, the Potency entry in test [1], in test [2] and in test [4] was “inactive” in each case. In test [3], the activity (max response) was 1.89%.
For `COc1cc(N2CCC(N)CC2)ccc1Nc1ncc(Cl)c(-c2c[nH]c3ccccc23)n1`, the Potency in test [1] was 16.6 nM (active); in test [2], 18.4 nM (active) and 37.2 nM (active); in test [3], 3160 nM (active); in test [4], 447 nM (active).
Consider `O=S(=O)(O)c1cc(I)c(O)c2ncccc12`, for which the Potency in test [1] is 15 nM (active). Besides, the Potency entry in test [2] and in test [4] was “inactive” in each case. In addition, in test [3], the activity (max response) was 0.547%.
As for `O=C(O)CCCC[P+](c1ccccc1)(c1ccccc1)c1ccccc1`, the Potency result in test [1], in test [2] and in test [4] was “inactive” in each case. For the same molecule, the activity (max response) in test [3] is 2%.
For the molecule `CC1=C(CO)C(=O)O[C@@H]([C@@H](C)[C@H]2CC[C@H]3[C@@H]4C[C@H]5O[C@]56[C@@H](O)C=CC(=O)[C@]6(C)[C@H]4CC[C@]23C)C1`, the Potency is 296 nM (active) in test [1]; 317 nM (active) and 263 nM (active) in test [2]; 1580 nM (active) in test [3]; 447 nM (active) in test [4].
Turning to `CC(=O)Nc1ccc(O)cc1`, the Potency entry in test [1], in test [2] and in test [4] was “inactive” each time. In test [3], the activity (max response) was -6.94% and -15.1%.
For the molecule `CCOC(=O)C(=O)CCCCCCl`, the Potency entry in test [1], in test [2] and in test [4] was “inactive” throughout. The activity (max response) in test [3] is 1.38%.
As for `CCCCCCCCCCCCCCCC[N+](C)(C)CC`, the Potency was 299 nM (active) in test [1], 668 nM (active) in test [2], 5170 nM (active) in test [3] and 7310 nM (active) in test [4].
In the case of `COc1cc(C)[nH]c(=O)c1CN1CCc2c(Cl)cc([C@H](OC)C3COC3)c(Cl)c2C1=O`, the Potency result in test [1], in test [2] and in test [4] was “inactive” in each case. Also, in test [3], the activity (max response) was -0.836%.
Turning to `CCN(C(=O)c1ccccc1OC)c1cc2c(cc1N1CCNC[C@H]1C)n(C)c(=O)n2C`, the Potency result in test [1], in test [2] and in test [4] was “inactive” throughout. Also, the activity (max response) in test [3] is 1.48%.
Regarding `C[C@H]1C[C@H]2[C@@H]3CCC4=CC(=O)C=C[C@]4(C)[C@H]3C(=O)C[C@]2(C)[C@@]1(O)C(=O)CO`, the Potency result in test [1], in test [2] and in test [4] was “inactive” each time. The activity (max response) in test [3] was -6.73%.
As for `CCN[C@H]1CN(CCCOC)S(=O)(=O)c2sc(S(N)(=O)=O)cc21`, the Potency result in test [1], in test [2] and in test [4] was “inactive” in each case. In test [3], the activity (max response) is 7.66%.
Take `CCO[C@@H]1OC(=O)C[C@@H]1NC(=O)[C@@H]1CCCN2C(=O)CC[C@H](NC(=O)c3nccc4ccccc34)C(=O)N12`: the Potency entry in test [1], in test [2] and in test [4] was “inactive” each time. For the same molecule, the activity (max response) in test [3] was -8.71%.
Consider `O=C(CCc1ccc(O)cc1)c1c(O)cc(O)cc1O[C@@H]1O[C@H](CO)[C@@H](O)[C@H](O)[C@H]1O`, for which the Potency result in test [1], in test [2] and in test [4] was “inactive” throughout. Moreover, in test [3], the activity (max response) was 0.618%.
As for `CCN1/C(=C/C(C)=O)Sc2ccc(OC)cc21`, the Potency in test [1] was 9200 nM (active); in test [2], 8200 nM (active). Also, the activity (max response) in test [3] was 3.06%. In addition, in test [4], the Potency result is “inactive”.
For `NC(=O)NNc1ccccc1`, in that order: “inactive”, “inactive”, -10.9% and “inactive”.
For the molecule `O=C(NO)c1cnc(NC2(c3ccccc3)CC2)nc1`, the Potency in test [1] is 5250 nM (active); in test [2] it was 4170 nM (active); in test [3] it was 10000 nM (active); in test [4] it was 3980 nM (active).
`O=C(/C=C/C#Cc1cccc(NS(=O)(=O)c2ccccc2)c1)NO`: the Potency was 407 nM (active) in test [1], 363 nM (active) in test [2], 8020 nM (active) in test [3] and 3190 nM (active) in test [4].
As for `CC1(C(=O)O)CCC2(C)CCC3(C)C(=CC(=O)C4C5(C)CCC(OC6OC(C(=O)O)C(O)C(O)C6OC6OC(C(=O)O)C(O)C(O)C6O)C(C)(C)C5CCC43C)C2C1` (configuration not stated), the Potency result in test [1], in test [2] and in test [4] was “inactive” each time. For the same molecule, the activity (max response) in test [3] is 1.77%.
For the molecule `CCC(=C/[C@H](C)C/C=C/C(C)=C/[C@@H](C)C(=O)[C@@H](C)[C@H](O)[C@@H](C)C/C(C)=C/C(=O)O)/C=C/[C@@H]1OC(=O)C=C[C@@H]1C`, the Potency in test [1] was 1.9 nM (active); in test [2], 2.1 nM (active); in test [3] it was 25.1 nM (active); in test [4] it was 10 nM (active).
